Measured values published in PubChem BioAssay AID1159580 (chemical genetic matrix, 2015).
Screen size: about 5,500 compounds; about 2,000 (36%) were called active. Another 18% or so got no clear call; they are omitted. No stated cut-off is given here; in the data, active means normalized growth mostly below about 0.91 (no sharp cut-off); inconclusive means no clear call, values can overlap the other calls; inactive means mostly above about 0.92. Some of the results follow.

Test: chemical genetic growth profiling, strain panel (AID 1159580);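 further: tested at 20 µM; growth read once vehicle control cultures reached saturation at 30 °C; 1 = growth at the plate median or of vehicle wells; lower values mean less growth of the strain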
Conditions: growth OD

Measured: normalized growth

O=C(Nc1ccc(C(F)(F)F)cc1)Nc1ccccc1C(=O)O
inactive: S. cerevisiae deletion strains, locus YAL013W, strain DEP1, hits give low values 0.975 | S. cerevisiae deletion strains, locus YBR229C, strain ROT2, hits give low values 0.993 | S. cerevisiae deletion strains, locus YCL061C, strain MRC1, hits give low values 0.967 | S. cerevisiae deletion strains, locus YDL101C, strain DUN1, hits give low values 0.994 | S. cerevisiae deletion strains, locus YDL134C, strain PPH21, hits give low values 0.989 | S. cerevisiae deletion strains, locus YDR150W, strain NUM1, hits give low values 0.972 | S. cerevisiae deletion strains, locus YEL061C, strain CIN8, hits give low values 1.01 | S. cerevisiae deletion strains, locus YGR078C, strain PAC10, hits give low values 0.984 | S. cerevisiae deletion strains, locus YGR229C, strain SMI1, hits give low values 0.975 | S. cerevisiae deletion strains, locus YHR030C, strain SLT2, hits give low values 0.99 | S. cerevisiae deletion strains, locus YHR087W, strain rtc3, hits give low values 0.994 | S. cerevisiae deletion strains, locus YJR043C, strain POL32, hits give low values 0.981 | S. cerevisiae deletion strains, locus YJR075W, strain HOC1, hits give low values 0.979 | S. cerevisiae deletion strains, locus YKL190W, strain CNB1, hits give low values 0.989 | S. cerevisiae deletion strains, locus YLR039C, strain RIC1, hits give low values 1.01 | S. cerevisiae deletion strains, locus YLR058C, strain SHM2 (second series), hits give low values 0.979 | S. cerevisiae deletion strains, locus YLR085C, strain ARP6, hits give low values 1 | S. cerevisiae deletion strains, locus YLR262C, strain YPT6, hits give low values 0.935 | S. cerevisiae deletion strains, locus YML094W, strain GIM5, hits give low values 1 | S. cerevisiae deletion strains, locus YMR219W, strain ESC1, hits give low values 0.971 | S. cerevisiae deletion strains, locus YMR263W, strain SAP30, hits give low values 0.991 | S. cerevisiae deletion strains, locus YNL153C, strain GIM3, hits give low values 0.977 | S. cerevisiae deletion strains, locus YNL298W, strain CLA4 (second series), hits give low values 0.96 | S. cerevisiae deletion strains, locus YNL322C, strain KRE1, hits give low values 0.971 | S. cerevisiae deletion strains, locus YNR030W, strain Alg12, hits give low values 1 | S. cerevisiae deletion strains, locus YOL006C, strain TOP1, hits give low values 0.939 | S. cerevisiae deletion strains, locus YPL055C, strain LGE1, hits give low values 0.996 | S. cerevisiae deletion strains, locus YPL241C, strain CIN2, hits give low values 0.977 | S. cerevisiae deletion strains, locus YPR135W, strain CTF4, hits give low values 0.949 | S. cerevisiae strains, strain wild type, hits give low values 0.968
